The results in this text go back to PubChem BioAssay.

One experiment addresses Albumin (Bos taurus) (UniProt P02769). The experiment can be described thus: bovine serum albumin binders on microarray, profiling panel, artefact control for SMM control protein annotation, biochemical, small-molecule microarray, Alexa647 label, 635/667 nm fluorescence (AID 1118).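 Further: score merges 667 nm emission intensity and signal-to-noise per printed compound spot.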 To be noted: BSA-A647 binding, fluorescence 635 nm, higher = more signal.
Experiment [1] is described as follows: small-molecule microarray binders of probe aXIP, primary screen, biochemical, NeuroSMM set, 635/667 nm fluorescence (AID 1119).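 Further: probe is the protein aXip251-270 applied at 1 µg/mL to compound-printed slides; binding of probe to printed compounds measured as 667 nm fluorescence plus signal to noise.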 To be noted: higher = more signal, called active from +8 up or from −8 down.
The nature of experiment [2]: small-molecule binders of probe aNOTCH3, primary screen, biochemical, small-molecule microarray, 635/667 nm fluorescence (AID 1120).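 Further: probe is a biotin-tagged antibody raised against NOTCH3 rather than NOTCH3 protein; score merges spot fluorescence near 667 nm with spot signal to noise.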 To be noted: higher = more signal.
Experiment [3] can be described thus: small-molecule binders of probe aNOTCH2, primary screen, biochemical, small-molecule microarray, 635/667 nm fluorescence (AID 1121).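 Further: score merges feature fluorescence read at 667 nm with its signal to noise.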 To be noted: higher = more signal.
For experiment [4], the target named is Carbonic anhydrase 2 (Homo sapiens) (UniProt P00918). The experiment is described as follows: CAII small-molecule binders, profiling panel, biochemical, small-molecule microarray, Alexa647-labelled CAII (AID 1122). To be noted: CAII-A647 binding fluorescence, higher = more signal.
Experiment [5] is described as follows: COS7 lysate on small-molecule microarray, probe aHis, 635 nm (AID 1123).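 Further: z-score combines 667nm fluorescence intensity with signal-to-noise per printed compound spot.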 To be noted: COS7 cell lysate, fluorescence, higher = more signal.
Experiment [6] can be described thus: compound binding in COS7 lysate, probe aLAP1, primary screen, cell lysate, small-molecule microarray (AID 1124).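 Further: lysate comes from COS7 cells expressing LAP1 and is applied at 0.3 µg/mL; score merges spot fluorescence near 667 nm with signal-to-noise over triplicate slides.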 The following applies: probe aLAP1, fluorescence, higher = more signal.
The next experiment concerns Sam68 (KHDRBS1). The experiment can be described thus: Sam68 small-molecule binders, primary screen, biochemical, small-molecule microarray, 635 nm fluorescence (AID 1125).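 Further: score merges 667 nm channel intensity with signal to noise over triplicate slides.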 The following applies: small-molecule microarray binding, higher = more signal.
The subject of experiment [7] is Chordin-like protein 2 (CHRDL2). The experiment is described as follows: CHRDL2 small-molecule binders, primary screen, biochemical, small-molecule microarray, 635 nm fluorescence (AID 1126).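 Further: printed compound slides probed with Chrdl2 protein at 4 µg/mL for 1 h at 4 C; score merges 667 nm emission intensity with signal to noise over three replicate slides.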 To be noted: small-molecule microarray binding, fluorescence 635 nm; higher = more signal.
For experiment [8], the target named is Concanavalin-A (Canavalia ensiformis) (UniProt P02866). The experiment is described as follows: ConA small-molecule binders, primary screen, artefact control for SMM control protein annotation, biochemical, small-molecule microarray, Alexa647 label, 635 nm (AID 1127).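 Further: z combines 667 nm emission intensity with signal-to-noise across three replicate slides.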 The following applies: ConA-A647 binding fluorescence, higher = more signal.
Chain of Concanavalin-A (Canavalia ensiformis) (P02866 whole entry, looked up): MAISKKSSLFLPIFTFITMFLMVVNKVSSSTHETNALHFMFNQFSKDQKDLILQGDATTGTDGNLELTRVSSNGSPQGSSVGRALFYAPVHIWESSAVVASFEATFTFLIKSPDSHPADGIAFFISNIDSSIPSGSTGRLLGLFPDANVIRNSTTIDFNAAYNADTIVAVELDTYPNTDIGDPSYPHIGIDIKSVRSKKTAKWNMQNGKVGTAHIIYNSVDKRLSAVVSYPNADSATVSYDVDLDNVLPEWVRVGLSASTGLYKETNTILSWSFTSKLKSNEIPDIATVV
A short description of experiment [9]: anti-His antibody binders, primary screen, artefact control for SMM control protein annotation, biochemical, small-molecule microarray, 635 nm fluorescence (AID 1128).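 Further: score merges feature fluorescence with signal-to-noise for each printed compound spot.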 The following applies: anti-His Alexa647 antibody binding, higher = more signal.
The subject of experiment [10] is Human papillomavirus type 1a E7 protein (residues 1-88). The experiment is described as follows: HPV1a E7 small-molecule binders, primary screen, biochemical, small-molecule microarray, residues 1-88, 635 nm (AID 1129). To be noted: small-molecule microarray binding, fluorescence 635 nm; higher = more signal.
Experiment [11] deals with Focal adhesion kinase 1 (Homo sapiens) (UniProt Q05397). The experiment can be described thus: small-molecule microarray binders of FAK, primary screen, biochemical, 635/667 nm fluorescence, BSA, DTT (AID 1130).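 Further: composite of spot emission at 667 nm and signal to noise over triplicate slides.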 To be noted: PTK2 binding, 635 nm fluorescence, higher = more signal.
Chain of Focal adhesion kinase 1 (Homo sapiens) (Q05397 whole entry, looked up): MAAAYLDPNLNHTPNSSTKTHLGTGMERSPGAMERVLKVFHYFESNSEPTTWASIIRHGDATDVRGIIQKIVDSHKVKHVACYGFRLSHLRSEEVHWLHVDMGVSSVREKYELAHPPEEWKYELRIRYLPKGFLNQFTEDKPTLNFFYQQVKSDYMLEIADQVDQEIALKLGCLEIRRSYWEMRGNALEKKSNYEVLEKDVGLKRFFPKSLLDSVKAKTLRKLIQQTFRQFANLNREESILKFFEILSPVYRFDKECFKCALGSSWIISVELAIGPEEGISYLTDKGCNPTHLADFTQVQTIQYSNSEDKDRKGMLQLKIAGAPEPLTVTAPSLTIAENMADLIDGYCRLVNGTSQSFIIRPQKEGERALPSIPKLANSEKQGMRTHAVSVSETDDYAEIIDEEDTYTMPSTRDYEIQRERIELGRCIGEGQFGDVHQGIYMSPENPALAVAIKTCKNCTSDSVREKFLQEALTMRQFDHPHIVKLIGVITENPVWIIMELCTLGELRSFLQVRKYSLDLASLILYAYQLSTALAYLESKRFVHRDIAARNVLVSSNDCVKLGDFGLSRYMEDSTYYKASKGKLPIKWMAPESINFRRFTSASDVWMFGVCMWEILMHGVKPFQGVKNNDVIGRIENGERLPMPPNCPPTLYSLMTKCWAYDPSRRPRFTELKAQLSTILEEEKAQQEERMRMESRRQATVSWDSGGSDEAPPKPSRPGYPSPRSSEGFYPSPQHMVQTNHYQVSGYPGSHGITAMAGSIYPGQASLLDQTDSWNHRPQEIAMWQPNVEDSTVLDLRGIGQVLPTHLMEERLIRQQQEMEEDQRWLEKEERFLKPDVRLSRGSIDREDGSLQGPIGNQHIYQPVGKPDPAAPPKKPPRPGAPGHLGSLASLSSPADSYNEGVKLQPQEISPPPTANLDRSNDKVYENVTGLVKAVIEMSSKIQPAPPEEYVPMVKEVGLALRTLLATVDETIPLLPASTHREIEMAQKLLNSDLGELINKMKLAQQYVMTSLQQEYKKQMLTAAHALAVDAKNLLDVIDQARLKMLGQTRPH
For experiment [12], the system named is Fibrinogen (Alexa647-labelled). The experiment can be described thus: fibrinogen binders on compound microarrays, profiling panel, artefact control for SMM control-protein annotation, biochemical, small-molecule microarray, 635/667 nm fluorescence (AID 1131).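 Further: z-score merges 667 nm fluorescence with per-spot signal-to-noise over triplicate slides.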 To be noted: fibrinogen-A647 binding fluorescence, higher = more signal.
Experiment [13] deals with Follistatin (Homo sapiens) (UniProt P19883). The experiment can be described thus: follistatin binders on small-molecule microarrays, primary screen, biochemical, small-molecule microarray, 635/667 nm fluorescence (AID 1132). To be noted: FST binding, 635 nm fluorescence, higher = more signal.
Chain of Follistatin (Homo sapiens) (P19883 whole entry, looked up): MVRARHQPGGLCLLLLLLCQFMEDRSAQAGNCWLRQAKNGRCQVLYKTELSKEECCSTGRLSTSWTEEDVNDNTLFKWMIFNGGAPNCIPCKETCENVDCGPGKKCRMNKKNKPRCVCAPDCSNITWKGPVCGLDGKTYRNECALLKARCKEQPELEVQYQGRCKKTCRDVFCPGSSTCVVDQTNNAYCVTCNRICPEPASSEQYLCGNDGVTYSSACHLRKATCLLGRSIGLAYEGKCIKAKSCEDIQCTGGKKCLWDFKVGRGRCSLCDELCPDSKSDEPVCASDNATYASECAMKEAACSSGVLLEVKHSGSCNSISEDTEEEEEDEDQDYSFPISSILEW
Experiment [14] concerns the target Fibroblast growth factor 2 (Homo sapiens) (UniProt P09038). The experiment is described as follows: FGF2 binders on small-molecule microarrays, primary screen, biochemical, small-molecule microarray, 635/667 nm fluorescence (AID 1133). The following applies: small-molecule microarray binding, FGF2, fluorescence 635/667; higher = more signal.
Experiment [15] is described as follows: mitochondrial membrane potential change in A549 cells, profiling panel, cell-based, JC-1 fluorescence, basal, 24 h, 100 nL (AID 1138).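 Further: A549 lung adenocarcinoma cells under basal conditions with no added stimulus; test concentration not given here.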 To be noted: higher = more signal.
For a further experiment, the system named is Lefty1. The experiment is described as follows: Lefty1 binders on small-molecule microarrays, primary screen, biochemical, small-molecule microarray, 635/667 nm fluorescence (AID 1139). To be noted: small-molecule microarray binding, fluorescence 635/667; higher = more signal.
Experiment [16] deals with wheat germ agglutinin (Triticum aestivum), Alexa647-labelled. The experiment can be described thus: wheat germ agglutinin binders on compound microarrays, profiling panel, artefact control for SMM control-protein annotation, biochemical, small-molecule microarray, 635/667 nm fluorescence (AID 1140).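 Further: score merges 667 nm feature emission with signal to noise over triplicate slides.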 To be noted: WGA-A647 binding, 635 nm fluorescence, higher = more signal.

Experiment [17] deals with Luciferin 4-monooxygenase (Photinus pyralis) (UniProt P08659). The experiment can be described thus: firefly luciferase enzyme inhibitors, primary screen, biochemical, luminescence, purified enzyme, 2006 set (AID 1141).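 Further: cell-free assay with purified firefly luciferase at 100 ng per well in PBS; test concentration not given here.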 The following applies: SteadyGlo luminescence, 30 min, higher = more signal, called active from +8 up or from −8 down.
Chain of Luciferin 4-monooxygenase (Photinus pyralis) (P08659 whole entry, looked up): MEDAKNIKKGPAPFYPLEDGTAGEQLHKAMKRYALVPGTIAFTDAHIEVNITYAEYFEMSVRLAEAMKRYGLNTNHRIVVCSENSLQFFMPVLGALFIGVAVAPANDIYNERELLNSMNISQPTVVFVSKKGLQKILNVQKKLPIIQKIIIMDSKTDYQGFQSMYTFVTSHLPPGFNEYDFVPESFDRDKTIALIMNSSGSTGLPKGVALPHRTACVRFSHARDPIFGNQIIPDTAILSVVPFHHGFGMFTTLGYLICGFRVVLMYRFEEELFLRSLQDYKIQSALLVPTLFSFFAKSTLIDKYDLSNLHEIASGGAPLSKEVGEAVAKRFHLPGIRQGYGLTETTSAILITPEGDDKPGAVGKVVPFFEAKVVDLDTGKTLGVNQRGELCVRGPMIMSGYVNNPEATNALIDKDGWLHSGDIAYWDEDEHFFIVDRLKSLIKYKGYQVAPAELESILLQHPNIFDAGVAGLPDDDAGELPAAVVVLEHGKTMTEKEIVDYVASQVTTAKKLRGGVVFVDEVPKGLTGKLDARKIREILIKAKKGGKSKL

Calls of active or inactive are those of the source.

Chain of Fibroblast growth factor 2 (Homo sapiens) (P09038 whole entry, looked up): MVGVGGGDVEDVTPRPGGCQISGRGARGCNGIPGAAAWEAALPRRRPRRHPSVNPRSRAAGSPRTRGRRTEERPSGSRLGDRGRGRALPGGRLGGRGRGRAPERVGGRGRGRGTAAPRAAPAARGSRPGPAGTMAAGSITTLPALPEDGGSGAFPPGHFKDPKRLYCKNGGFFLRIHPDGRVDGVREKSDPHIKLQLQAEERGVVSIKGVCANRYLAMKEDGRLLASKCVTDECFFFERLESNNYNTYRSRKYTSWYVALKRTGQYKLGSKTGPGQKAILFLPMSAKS
Chain of Albumin (Bos taurus) (P02769 whole entry, looked up): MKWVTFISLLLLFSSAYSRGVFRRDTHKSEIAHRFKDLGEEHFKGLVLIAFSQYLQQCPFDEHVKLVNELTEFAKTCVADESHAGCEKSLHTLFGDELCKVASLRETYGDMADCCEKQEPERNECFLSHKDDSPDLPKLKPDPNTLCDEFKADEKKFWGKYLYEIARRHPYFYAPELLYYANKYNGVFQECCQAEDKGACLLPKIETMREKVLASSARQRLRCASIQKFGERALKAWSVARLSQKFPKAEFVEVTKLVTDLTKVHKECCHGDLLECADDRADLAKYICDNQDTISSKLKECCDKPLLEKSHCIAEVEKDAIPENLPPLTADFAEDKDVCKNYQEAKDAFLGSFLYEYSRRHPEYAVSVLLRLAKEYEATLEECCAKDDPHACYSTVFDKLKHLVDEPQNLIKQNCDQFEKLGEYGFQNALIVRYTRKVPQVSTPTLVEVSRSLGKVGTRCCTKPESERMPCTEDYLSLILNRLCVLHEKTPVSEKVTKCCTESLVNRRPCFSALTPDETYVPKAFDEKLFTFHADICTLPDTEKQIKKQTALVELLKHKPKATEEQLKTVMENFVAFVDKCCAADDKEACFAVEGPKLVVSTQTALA

Regarding `CC[C@@H]1O[Si](C(C)C)(C(C)C)c2c1cc(-c1cc(C)c(OC)c(C)c1)nc2-c1ccc(Oc2ccccc2)cc1`, the composite z-score with Albumin (Bos taurus) is -0.145; in experiment [2] it was -0.0967; in experiment [3], -0.141; in experiment [4], -0.272; in experiment [5], 0.133; in experiment [6], -0.006. In addition, the composite z-score is -0.807 in the experiment with Sam68 (KHDRBS1); -0.77 in experiment [7]; -0.0734 in [8]; -0.23 in experiment [9]; -0.772 in [10]; -0.29 in [11]. Besides, the composite z-score in experiment [12] was -1.22; in experiment [13], -0.261; in experiment [14], -0.315; in the experiment on Lefty1, 0.287; in [16], 0.1. The composite Z-score in experiment [1] is -0.837 (inactive). Moreover, the results for the z-score in experiment [15] and in [17] were -0.413 and 1.09 (inactive), respectively.

As to `CC(=O)NCCCC[C@@H]1NC(=O)[C@@H]2C[C@H](C(=O)NCCCCCN)[C@H](c3cccc(OCCO)c3)N2C1=O`, the composite z-score stood at 0.379 with Albumin (Bos taurus); 0.324 in experiment [2]; 0.0181 in experiment [3]; 0.697 in experiment [4]; 0.812 in experiment [5]; 0.0312 in [6]. The composite z-score was determined as 0.803 with Sam68 (KHDRBS1); 0.56 in experiment [7]; 1.11 in [8]; 0.586 in experiment [9]; 1.04 in [10]; 0.295 in experiment [11]. The composite z-score in experiment [12] was determined as 0.97; in experiment [13], 1.37; in [14] it was 1.6; in the experiment with Lefty1 it was 1.03; in experiment [16], 0.79. Besides, the composite Z-score in [1] was 0.36 (inactive). For the same compound, the z-score in experiment [15] is 0.989; in experiment [17], 0.159 (inactive).

As to `COc1ccc(CCNC(=O)[C@@]2(c3ccc([N+](=O)[O-])cc3)CC(=O)N(C3CCCCC3)[C@@H]2c2ccc(CO)cc2)cc1`, the composite z-score stood at 0.143 with Albumin (Bos taurus); 0.245 in experiment [2]; 0.0224 in [3]; 0.283 in [4]; 1.89 in experiment [5]; 0.0344 in experiment [6]. Also, the composite z-score was 1.16 in the experiment on Sam68 (KHDRBS1); -0.0865 in [7]; 0.952 in experiment [8]; 1.84 in experiment [9]; 1.22 in experiment [10]; 0.757 in experiment [11]. Further, the composite z-score in experiment [12] was 0.393; in experiment [13], 0.695; in experiment [14] it was 0.373; in the experiment with Lefty1 it was -0.381; in experiment [16], 0.793. Besides, the composite Z-score in experiment [1] is 0.665 (inactive). The z-score in experiment [15] was 2.09; in experiment [17] it was -1.74 (inactive).

As for `Cc1ccc(NN2C(C(O)c3c(F)cccc3Cl)C=CC3C(=O)N(C4CCCCC4)C(=O)C32)cc1` (stereo not given), the composite z-score with Albumin (Bos taurus) is 0.979; in experiment [2] it was 0.102; in experiment [3], 0.174; in experiment [4] it was 0.489; in [5], 2.38; in [6], -0.0134. For the same compound, the composite z-score was 1.25 with Sam68 (KHDRBS1); -0.804 in experiment [7]; 1.19 in experiment [8]; 1.5 in experiment [9]; 1.2 in experiment [10]; 0.601 in [11]. For the same compound, the composite z-score in experiment [12] was 1.04; in [13], 0.842; in experiment [14], -0.413; in the experiment with Lefty1 it was -0.209; in experiment [16], 1.26. In addition, in experiment [1], the composite Z-score is 0.788 (inactive). Besides, the z-score in [15] was 1.19; in experiment [17], 0.289 (inactive).

Regarding `CCCCC=C[C@@H](NC(=O)OCc1ccccc1Cl)c1ccccc1`, the composite z-score in the experiment with Albumin (Bos taurus) is 0.997; in experiment [2], 1.74; in [3] it was 0.825; in experiment [4] it was 0.526; in experiment [5] it was 2.65; in experiment [6] it was 0.0357. For the same compound, the composite z-score was 1.3 in the experiment with Sam68 (KHDRBS1); -0.747 in experiment [7]; 1.13 in [8]; 0.361 in experiment [9]; 1.25 in experiment [10]; 0.128 in [11]. The composite z-score in experiment [12] is 0.979; in experiment [13], 1.19; in [14], -0.172; in the experiment on Lefty1, 0.868; in experiment [16], 0.385. Further, the composite Z-score in experiment [1] is -0.418 (inactive). For the same compound, the z-score in experiment [15] is -1.55; in [17], 0.488 (inactive).

For `CC1CC/C=C\[C@H]2OC34C=CCN(c5ccc6ccccc6c5)C(=O)[C@H]3N(CCCO)C(=O)[C@@H]4C2C(=O)O1` (stereo not given in full), the composite z-score with Albumin (Bos taurus) was -0.132; in experiment [2], -0.276; in experiment [3] it was -0.16; in [4], 0.574; in experiment [5], -0.515; in experiment [6] it was -0.701. Also, the composite z-score was -0.335 with Sam68 (KHDRBS1); -1.77 in [7]; -0.71 in experiment [8]; 1.08 in experiment [9]; -0.453 in experiment [10]; -0.633 in [11]. The composite z-score in experiment [12] is -0.794; in experiment [13] it was -0.82; in experiment [14] it was -1.86; in the experiment on Lefty1, -1.12; in experiment [16] it was -0.985. Further, in experiment [1], the composite Z-score was 1.18 (inactive). Further, the z-score was -0.148 in experiment [15] and -0.212 (inactive) in experiment [17].
